The text below walks through data of PubChem BioAssay (NCATS).

Inconclusive results are not listed. A call without a number means that no potency is given here. Activity calls are given as the source filed them. The call rests on the fitted dose curve; in most records, active means well fitted inhibition curve with a large enough effect; inconclusive means small, poorly fitted or top-dose-only effect, or effect the other way; inactive means flat fitted curve, though single readings scatter.
Potency means the concentration at half of the fitted maximal effect.

ATP-dependent 6-phosphofructokinase (Trypanosoma brucei brucei), sequence (O15648 whole entry, looked up): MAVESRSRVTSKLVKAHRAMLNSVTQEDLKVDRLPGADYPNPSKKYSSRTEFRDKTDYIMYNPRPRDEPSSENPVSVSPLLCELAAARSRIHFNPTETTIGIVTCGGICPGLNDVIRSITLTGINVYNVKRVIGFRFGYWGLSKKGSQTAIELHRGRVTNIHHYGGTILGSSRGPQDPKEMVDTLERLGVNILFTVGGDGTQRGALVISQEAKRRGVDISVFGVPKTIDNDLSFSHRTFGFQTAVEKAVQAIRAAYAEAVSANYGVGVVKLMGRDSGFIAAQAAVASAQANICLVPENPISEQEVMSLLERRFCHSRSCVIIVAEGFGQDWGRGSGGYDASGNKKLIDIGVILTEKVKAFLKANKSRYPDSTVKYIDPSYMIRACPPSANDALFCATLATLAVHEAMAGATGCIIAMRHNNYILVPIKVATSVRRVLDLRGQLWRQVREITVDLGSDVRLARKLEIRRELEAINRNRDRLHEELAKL

The assay has as its target ATP-dependent 6-phosphofructokinase (Trypanosoma brucei brucei) (UniProt O15648). Put plainly: qHTS Assay to Find Inhibitors of T. brucei phosphofructokinase: hit validation (AID 492961). The following applies: T. brucei PFK, ADP-Glo luminescence; series mostly up to 51.4 µM. Summed up: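 Measures ADP output of PFK (1.25 nM) at 0.1 mM ATP, 0.5 mM F6P, pH 8.0 TEA buffer with 5 mM MgCl2. No-enzyme wells define full inhibition; uninhibited enzyme wells define zero.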
In general terms: qHTS replaces the single test concentration by a dilution series.
In the case of `COc1cc([C@@H]2c3cc4c(cc3[C@H](O)[C@H]3COC(=O)[C@H]23)OCO4)cc(OC)c1OC`, the Potency result was “inactive”.
Consider `COc1cc(NS(=O)(=O)c2ccc(N)cc2)nc(OC)n1`, for which the Potency entry was “inactive”.
`CCOCC(O)COc1ccc(NC(=O)CC[S+](C)C)cc1` (configuration not stated): the Potency entry is “inactive”.
Take `COc1ccc(-c2ccc3cc(C(=O)O)ccc3c2)cc1C12CC3CC(CC(C3)C1)C2`: the Potency is 15.8 µM (active).
For `CN(C)CCc1c[nH]c2ccc(CS(=O)(=O)N3CCCC3)cc12`, the Potency result was “inactive”.
The same measure for `COc1cc2c(Nc3ccc(Br)cc3F)ncnc2cc1OCC1CCN(C)CC1`: “inactive”; for `OC(Cn1cncn1)(Cn1cncn1)c1ccc(F)cc1F`: “inactive”.
